Assay outcomes as filed in PubChem BioAssay.
This is a sample that favours compounds with a hit; in the whole collection about 4.1% have one here.
hgDAF12 agonist = agonists of H. glycines DAF-12 nuclear receptor. HEK293 GAL4-hgDAF12 UAS-luciferase reporter, agonist luminescence; normalized to butyrate control. 370,000 tested, 1.8% active. AID 687014. activation, % at 6.8 µM;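 active = activation above a cutoff set at the mean of all screened compounds plus 3 SD, cut at about 10% in these data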
ssDAF12 agonist = activates DAF-12 receptor from parasite S. stercoralis | AID 652126 | HEK293 ssDAF-12/GRIP1 lit1-tk-luc reporter, luminescence; % of 3 µM dafachronic acid response | activation, % at 6.8 µM | 370,000 tested, 1% active;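 active = activation above the mean over all tested compounds plus 3 SD, cut at about 0.9% in these data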
DAX1 inh-1 = NR0B1 (DAX1) inhibition; P51843; HEK293 Gal4-DAX1 luciferase reporter, luminescence; inhibition, % at 6.75 µM; 340,000 tested, 0.99% active;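 active = inhibition above the mean over all tested compounds plus 3 SD, cut at about 4.2% in these data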;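 also: inhibition shows as a rise in luminescence from relieved DAX1 repression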
hcDAF-12 act = activates DAF-12 receptor from parasite H. contortus | HEK293 hcDAF-12 lit1-tk-luc reporter, luminescence; 0% DMSO, 100% Δ7-dafachronic acid | activation, % at 6.8 µM | 370,000 tested, 1.4% active;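 active = activation above the mean of all tested compounds plus 3 SD, cut at about 5.5% in these data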
DAX1 inh-2 = inhibitors of DAX1 repression of SF-1 activated StAR promoter; HEK293T StAR-luciferase reporter, SF-1/DAX-1 repression relief; inhibition, % at 6.8 µM; 370,000 tested, 1.1% active; AID 652010;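 active = inhibition above the mean over all tested compounds plus 3 SD, cut at about 3.6% in these data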;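 also: higher inhibition means more luminescence from relief of DAX-1 repression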
DAX1 conf = confirmation of human DAX1 (NR0B1) inhibitors | AID 652134 | 2,400 tested, 87% active | HEK293T StAR-promoter luciferase reporter, SF-1/DAX-1 repression | shares compounds with DAX1 inh-2 | inhibition, % at 6.8 µM;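 active = inhibition above the average of every tested compound plus 3 SD, cut at about 3.8% in these data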;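 also: active compounds raise luminescence by relieving repression of the StAR reporter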
Target sequence (P51843 whole entry, looked up): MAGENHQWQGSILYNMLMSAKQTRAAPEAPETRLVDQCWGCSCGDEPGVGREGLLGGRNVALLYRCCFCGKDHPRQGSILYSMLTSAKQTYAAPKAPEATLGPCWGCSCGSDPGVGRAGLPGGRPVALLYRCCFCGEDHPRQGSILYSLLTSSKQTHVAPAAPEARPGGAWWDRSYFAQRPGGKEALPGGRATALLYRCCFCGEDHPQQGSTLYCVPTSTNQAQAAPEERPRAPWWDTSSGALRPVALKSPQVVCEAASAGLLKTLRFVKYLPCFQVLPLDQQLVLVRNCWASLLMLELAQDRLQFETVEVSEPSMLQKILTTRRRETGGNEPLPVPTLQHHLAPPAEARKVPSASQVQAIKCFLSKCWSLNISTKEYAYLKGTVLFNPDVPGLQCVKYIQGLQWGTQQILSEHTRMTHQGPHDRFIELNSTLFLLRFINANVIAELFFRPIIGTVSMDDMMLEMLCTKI
SF1 AF2mut Luc = counter-screen for DAX1 inhibitors: nonselective inhibitors with SF-1 AF2 mutant | inhibition, % at 6.8 µM | HEK293 StAR-luciferase, luminescence | 2,400 tested, 78% active | shares compounds with DAX1 inh-2;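 active = inhibition above the mean of all tested compounds plus 3 SD, cut at about 3% in these data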
LXR ag = counter-screen for hcDAF-12 agonists: agonists of human LXR-beta; AID 743027; 3,400 tested, under 10 active; shares compounds with hcDAF-12 act; activation, % at 6.8 µM; HEK293 Gal4-LXR tk-luc reporter, luminescence, 24 h; normalized: DMSO 0%, positive control 100%;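 active = mean percent activation of the reporter above a cutoff set as the average over tested compounds plus their standard deviation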
hcDAF12 ag = hcDAF-12 agonism, confirmation assay. 3,400 tested, 61% active. AID 743032. activation, % at 6.8 µM. HEK293 hcDAF-12 lit1-tk-luc reporter, luminescence; % of Δ7-dafachronic acid response. shares compounds with hcDAF-12 act;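 active = mean activation across triplicate tests above the threshold derived from the earlier primary screen, cut at about 5.5% in these data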
hgDAF12 conf = hgDAF-12 agonism, confirmation assay; HEK293 GAL4-hgDAF12 luciferase reporter, agonist mode; percent of butyrate response; 3,300 tested, 80% active; activation, % at 6.8 µM; shares compounds with hgDAF12 agonist; AID 743050;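 active = mean activation over triplicate wells above the hit cutoff derived from the earlier primary screen, cut at about 11% in these data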
LXRb DAF12 ctr = counter-screen for DAF-12 agonists: agonists of human LXR-beta; activation, % at 6.8 µM; AID 743051; 3,300 tested, under 10 active; HEK293 Gal4-LXR luciferase reporter, 24 h; shares compounds with hgDAF12 agonist;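 active = mean activation of the triplicate above a set limit carried over from the primary screen, none filed active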
Numbers stand for hits; – = inactive; · = no result given.

SMILES	hgDAF12 agonist	ssDAF12 agonist	DAX1 inh-1	hcDAF-12 act	DAX1 inh-2	DAX1 conf	SF1 AF2mut Luc	hgDAF12 conf	LXRb DAF12 ctr	others
N#CCn1c2ccccc2c2nc3ccccc3nc21	–	–	–	–	–	·	·	·	·
CC(C)c1ccc(NC(=O)c2ccccc2NC(=O)C2CC=CCC2C(=O)O)cc1 (stereo unspecified)	15.0	–	5.5	–	8.3	–	3.6	–	–
CC(C)(C)c1ccc(S(=O)(=O)N2CCC(C(=O)NCC3COCCO3)CC2)cc1 (stereo unspecified)	–	–	·	–	–	·	·	·	·
COc1ccc2nc(NC(=O)c3cnccn3)sc2c1	15.3	1.1	–	8.6	3.6	·	·	15.0	–	LXR ag=–;hcDAF12 ag=–
CC(C)c1nnc(NC(=O)c2ccc3c(c2)OCO3)s1	15.4	–	–	9.6	4.9	11.7	–	–	–	LXR ag=–;hcDAF12 ag=–
CCCCN=Cc1sc2ccc(OCC)cc2c1O	–	–	–	–	–	·	·	·	·
Cc1ccc(-n2nc3c(c2NC(=O)c2ccc(F)c(F)c2)CS(=O)(=O)C3)cc1	–	–	–	–	–	·	·	·	·
O=C(CCCc1ccccn1)c1ccccc1	18.1	–	–	7.7	5.6	10.8	5.8	11.1	–	LXR ag=–;hcDAF12 ag=–
CNC(=O)c1sc2nc(-c3ccc(OC)cc3)cn2c1C	16	–	–	9.1	5.7	11	7.0	13	–	LXR ag=–;hcDAF12 ag=–
O=C(NCCCc1ccccc1)OC1CCC12CCC(c1ccccc1)CC2 (stereo unspecified)	–	–	·	–	–	·	·	·	·
CN(C)c1ccc(/C=N\NC(=O)c2csnn2)cc1	17	1.3	–	6.5	5.0	12	6.1	19	–
O=C(C1CCCN1S(=O)(=O)c1cccs1)N1CCc2ccccc2C1 (stereo unspecified)	–	–	·	–	–	·	·	·	·
COc1ccc(NC(=S)NCc2ccc(F)cc2)c(OC)c1	–	–	–	–	–	·	·	·	·
CCC1CSC(=Nc2ccc(C)cc2)N1C(=O)CN1C(=O)NC2(CCCC2)C1=O (stereo unspecified)	13	–	–	8.4	10	9.1	–	·	·	LXR ag=–;hcDAF12 ag=6.3
COc1ccccc1C(=O)N/N=C(\C)CC(=O)Nc1ccc(Nc2ccccc2)cc1	–	–	–	–	–	·	·	·	·
CC(=O)Oc1ccccc1-n1c(C)nc(=O)c(-c2ccccc2)c1C	–	–	·	–	–	·	·	·	·
O=C(CN(CCc1ccccc1)S(=O)(=O)c1ccc(F)cc1)N1CCOCC1	–	–	·	–	–	·	·	·	·
CC(C)(C)Nc1ncnc2c1cnn2-c1ccccc1	16.5	–	–	–	9.0	15.5	4.7	11.7	–
CC(Cl)C(=O)N1CCC(C(=O)NCC2COc3ccccc3O2)CC1 (stereo unspecified)	–	–	·	–	–	·	·	·	·
CC1CCN(C(=O)c2ccc3ccccc3c2)CC1	14	–	–	–	7.9	6.8	3.8	15	–
COc1ccc2c(c1OC)C(=O)N(c1cccc(C(F)(F)F)c1)C2	19	–	–	5.7	5.1	13	4.4	15	–
COc1cccc(OC[C@@H](O)CN2CCC(C(O)(c3ccccc3)c3ccccc3)CC2)c1	–	–	·	–	–	·	·	·	·
COc1ccc(/C=C(\C#N)C(=O)OCC(=O)Nc2ccc(-c3nc4ccc(C)cc4s3)cc2)cc1	21	2.7	–	8.4	8.3	6.7	3.2	21	–	LXR ag=–;hcDAF12 ag=10
